Source: PubChem BioAssay
nsP2pro primary = CHIKV nsP2 protease inhibition, primary qHTS. FRET peptide cleavage, nsP2pro, fluorescence 1 h. 31,000 compounds, 1.1% hits. AID 1964107. Potency, µM (series often up to 24.9 µM), for the others: at the top dose activity change, negative = inhibition, actives largely listed as inhibitors; also: nearly all actives have a fitted effect of over 60% in size
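Recombinant nsP2pro (150 nM) was preincubated with compound 15 min at room temperature in 10 mM Tris-HCl pH 8.0, 0.01% Tween 20. Peptide 2 FRET substrate (2.5 uM) was then added and fluorescence read after 1 h. Seven-point series, up to 25 uM.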
nsP2 cell sec = secondary cell-based test for CHIKV nsP2 protease inhibitors; cell-based CHIKV nsP2 protease reporter assay; AID 1964100; 450 compounds, 10% hits; Potency, µM (series often up to 51.1 µM), inactives show at the highest dose activity change, negative = inhibition, most hits filed as inhibitors; shares compounds with nsP2pro primary; also: nearly all actives have a fitted effect of over 70% in size
Target sequence (Q8JUX6 220-798 limits assumed): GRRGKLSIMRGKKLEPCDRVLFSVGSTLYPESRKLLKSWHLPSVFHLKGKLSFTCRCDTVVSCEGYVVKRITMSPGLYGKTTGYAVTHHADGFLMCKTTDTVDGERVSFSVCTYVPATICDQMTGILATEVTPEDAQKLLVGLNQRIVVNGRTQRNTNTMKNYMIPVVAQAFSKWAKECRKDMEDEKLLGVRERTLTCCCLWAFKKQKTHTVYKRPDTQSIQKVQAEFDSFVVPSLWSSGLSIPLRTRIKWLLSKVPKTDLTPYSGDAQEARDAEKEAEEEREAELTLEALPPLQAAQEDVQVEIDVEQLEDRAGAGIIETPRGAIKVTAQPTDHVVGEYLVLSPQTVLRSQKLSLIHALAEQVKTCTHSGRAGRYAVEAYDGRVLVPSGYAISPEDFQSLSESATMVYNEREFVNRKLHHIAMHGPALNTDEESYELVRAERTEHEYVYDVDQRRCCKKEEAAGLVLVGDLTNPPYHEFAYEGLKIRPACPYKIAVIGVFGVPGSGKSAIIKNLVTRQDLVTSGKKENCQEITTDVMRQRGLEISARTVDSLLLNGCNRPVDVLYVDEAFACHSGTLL
NSP2 full ctr = inhibits full-length CHIKV NSP2 enzyme. Full-length CHIKV NSP2 protease enzymatic counterscreen. 410 compounds, 39% hits. shares compounds with nsP2pro primary. AID 1964101. Potency, µM (titrated, usually from 50.7 µM), inactives show at the top dose activity change, negative = inhibition, usual class: inhibitors; also: nearly all actives have a fitted effect of over 65% in size
Furin counter = inhibits human furin in a CHIKV nsP2 protease selectivity counterscreen; 410 compounds, 6% hits; shares compounds with nsP2pro primary; Recombinant human furin enzymatic counterscreen, fluorogenic substrate; AID 1964102; Potency, µM (highest dose often 50.6 µM), inactives show top-dose activity change, negative = inhibition, most hits filed as inhibitors
NS23 peptide cs = blocks CHIKV nsP2 protease cleavage of endogenous NS2/3 peptide. shares compounds with nsP2pro primary. Purified CHIKV nsP2 protease, endogenous NS2/3 peptide cleavage. Potency, µM (titrated, usually from 51 µM), for the others: at the top dose activity change, negative = inhibition, hits mostly inhibitors. 410 compounds, 34% hits; also: nearly all actives have a fitted effect of over 55% in size
Papain cs = papain protease inhibition, counterscreen for nsP2pro inhibitors | shares compounds with nsP2pro primary | purified papain protease activity, enzymatic inhibition | Potency, µM (titrated, usually from 51 µM), for inactives: at the top dose activity change, negative = inhibition, actives largely listed as inhibitors | 410 compounds, 5% hits | AID 1964104
nsP2pro confirm = confirmation of CHIKV nsP2 protease inhibitors | shares compounds with nsP2pro primary | CHIKV nsP2 protease enzymatic activity, qHTS | Potency, µM (titrated, usually from 25.5 µM), for the others: at the top dose activity change, negative = inhibition, most hits filed as inhibitors | 410 compounds, 43% hits | AID 1964105; also: nearly all actives have a fitted effect of over 75% in size
HCV NS3 4A cs = inhibits HCV NS3/4A protease in an nsP2pro selectivity counterscreen; 410 compounds, 20% hits; shares compounds with nsP2pro primary; Potency, µM (titrated, usually from 50.9 µM), most hits filed as inhibitors; AID 1964106; HCV NS3/4A protease biochemical counterscreen; also: nearly all actives have a fitted effect of over 55% in size
Numbers without * were called inactive; i = inactive; ? = inconclusive; ! = not confirmed by another sample; [ ] = remark or other dose. The full list was thinned out, with hits kept by preference. Calls follow the shape of the full dose curve. % is scaled to controls: 0 for no effect and ±100 for the full control effect; potency is read from the fitted curve at half-maximal effect.

SMILES	nsP2pro primary	others
CC(C)CCNC(=O)C1CCCN(C2CCN(CCc3ccccc3)CC2)C1 (stereo unspecified)	4%
C[C@H](C(=O)NC1CCCC1)N(C(=O)Cn1nnc(-c2ccc3c(c2)OCO3)n1)C1CCCCC1	4%
CCOC(=O)N1CCN(Cc2nc3cc(NC(=O)c4cccc(C)c4)ccc3n2C(C)C)CC1	2%
O=C(c1ccccc1)N(Cc1ccco1)Cc1cccs1	-22%
Cc1ccsc1[C@@H]1CCN(Cc2ccc(-c3ccn[nH]3)o2)C[C@H]1O	3.5µM*	nsP2 cell sec=?;NSP2 full ctr=?;Furin counter=0%;NS23 peptide cs=?;Papain cs=-3%;nsP2pro confirm=8µM*;HCV NS3 4A cs=?
Cc1cc(C)nc(NC(=S)N2CCN(c3nncs3)CC2)c1	-9%
CC(O)C(O)/C=C/C=C/C(=O)O[C@@H]1C=C2COC(=O)[C@]2(O)[C@@]2(C)CCCC(C)(C)C12 (stereo partly specified)	-5%[10 µM]
O=C(NCc1ccc(Cl)cc1)c1c[nH]c2ncccc12	i
O=C1c2ccccc2NC(c2ccccc2O)N1Cc1ccccc1 (stereo unspecified)	-5%
COc1cccc(CN2CCC(C(=O)N3CCCCCCNC(=O)CC3)CC2)c1	-4%
Cc1cc(C(=O)CN2CCCC2)c(C)n1-c1ccc(F)cc1	5.6µM*!	nsP2 cell sec=-13%;NSP2 full ctr=14%;Furin counter=-7%;NS23 peptide cs=-14%;Papain cs=-19%;nsP2pro confirm=-1%;HCV NS3 4A cs=i
O=C(NCCc1ccccc1)C1CCN(c2nc(-c3ccc(Br)cc3)cs2)CC1	-22%
O=C(Nc1ccc([N+](=O)[O-])cc1)Nc1ccc([N+](=O)[O-])cc1	-8%
CCN(C(=O)CO)[C@H]1CN(C(=Nc2cccc(OC(F)F)c2)NC#N)N=C1c1ccc(Cl)c(Cl)c1	-3%
CC[C@H]1[C@@H](O)[C@@H]2[C@H](CC[C@]3(C)[C@@H]([C@H](C)CCC(=O)O)CC[C@@H]23)[C@@]2(C)CC[C@@H](O)C[C@@H]12	0%
CN(C)C(=O)N1Cc2ccccc2OC2(CCN(C(=O)CCCNC(N)=O)CC2)C1	-22%
CCOc1ccccc1CN1C[C@@H](CO)[C@H](C2CCN(C(C)=O)CC2)C1	2%
CC(C)c1cc2c(c(O)c1O)[C@@]13CCCC(C)(C)C1[C@@H](O)[C@@H]2OC3=O (stereo partly specified)	6.1µM*	nsP2 cell sec=20%[33.5 µM];NSP2 full ctr=?;Furin counter=-6%[33.5 µM];NS23 peptide cs=?;Papain cs=-9%[33.5 µM];nsP2pro confirm=6.2µM*;HCV NS3 4A cs=i
C[C@@H]1[C@H](c2c(F)ccc(F)c2F)C[C@H](NC(=O)c2cnc3c(c2)C[C@@]2(C3)C(=O)Nc3ncccc32)C(=O)N1CC(F)(F)F	1%
C=C1C(=O)O[C@@H]2/C=C(\CO)CC/C=C(\CO)[C@H](OC(C)=O)C(OC(=O)C(C)CC)C12 (stereo partly specified)	-3%[10 µM]
Cc1cccc(N2CCN(c3ccc(C(=O)O)cc3NC(=O)c3cccc(Cl)c3)CC2C)c1 (stereo unspecified)	?	nsP2 cell sec=13%;NSP2 full ctr=0%;Furin counter=-25%;NS23 peptide cs=18µM*;Papain cs=?;nsP2pro confirm=8µM*;HCV NS3 4A cs=?
CC(=O)N1CCN(c2ccc(C(=O)N3CCN(Cc4ccccc4)CC3)nn2)C(=O)C1	3.5µM*	nsP2 cell sec=20%;NSP2 full ctr=7.3µM*;Furin counter=-13%;NS23 peptide cs=15µM*;Papain cs=-4%;nsP2pro confirm=8µM*;HCV NS3 4A cs=5.2µM*
O=S(=O)(Nc1nc(CN2CCOCC2)nc2sc3c(c12)CCCC3)c1ccc2ccccc2c1	i
COc1ccc(C2C(C(=O)O)C(C(=O)O)C2c2ccc(OC)cc2O[C@@H]2O[C@H](CO)[C@@H](O)[C@H](O)[C@H]2O)c(O[C@@H]2O[C@H](CO)[C@@H](O)[C@H](O)[C@H]2O)c1 (stereo partly specified)	59%[10 µM]
Cc1ccc(S(=O)(=O)Nc2cnccc2C(=O)Nc2ccc3ccccc3c2)cc1	i
CCN1CCC(=C2c3ccccc3CCc3ccccc32)C1C (stereo unspecified)	-12%
CN(C)C1C(=O)C(C(N)=O)=C(O)C2(O)C(=O)C3=C(O)c4c(O)ccc(Cl)c4C(C)(O)C3CC12 (stereo unspecified)	-3%
Fc1cnc(-c2ccccc2C(F)F)nc1NCC1CCN(c2cnccn2)CC1	-4%
